Screening data deposited in PubChem by National Center for Advancing Translational Sciences (NCATS).
FLuc counter: qHTS profiling assay for firefly luciferase inhibitor/activator using purifed enzyme and Km concentrations of substrates (counterscreen for miR-21 project) | purified FLuc, Km substrates, luminescence inhibition | Potency, µM (series often up to 57.5 µM), most hits filed as inhibitors | hit rate 6.9% among 360,000 | AID 588342, 2011; further: nearly all actives have a fitted effect of over 55% in size
Target sequence (P08659 whole entry, looked up): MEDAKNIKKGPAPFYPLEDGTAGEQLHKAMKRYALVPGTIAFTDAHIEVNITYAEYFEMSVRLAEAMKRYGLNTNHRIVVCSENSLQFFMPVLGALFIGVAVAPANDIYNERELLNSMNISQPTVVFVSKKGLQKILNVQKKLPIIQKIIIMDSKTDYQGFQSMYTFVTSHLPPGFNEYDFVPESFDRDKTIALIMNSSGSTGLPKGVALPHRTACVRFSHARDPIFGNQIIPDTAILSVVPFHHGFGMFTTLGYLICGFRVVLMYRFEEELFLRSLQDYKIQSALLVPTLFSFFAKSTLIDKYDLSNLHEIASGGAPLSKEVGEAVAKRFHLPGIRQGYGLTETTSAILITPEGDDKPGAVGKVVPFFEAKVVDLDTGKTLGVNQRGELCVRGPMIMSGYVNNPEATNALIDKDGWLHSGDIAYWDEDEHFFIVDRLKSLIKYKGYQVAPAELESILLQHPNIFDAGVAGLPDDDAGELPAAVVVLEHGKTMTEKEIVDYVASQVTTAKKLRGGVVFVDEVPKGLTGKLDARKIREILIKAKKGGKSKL
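Purified P. pyralis luciferase, 10 nM final, with Km-level 10 uM D-luciferin and 10 uM ATP in 50 mM Tris acetate pH 7.5, 10 mM Mg acetate, 0.01% Tween-20, 0.05% BSA; 6-point qHTS titration about 60 µM downward; luminescence read.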
ELG1 genotox: qHTS screen for small molecules that induce genotoxicity in human embryonic kidney (HEK293T) cells expressing luciferase-tagged ELG1; Potency, µM (highest dose often 46 µM), actives largely listed as activators; hit rate 1.3% among 330,000; AID 504466, 2011; HEK293T ELG1-luciferase reporter, luminescence, 16 h; further: nearly all actives have a fitted effect of over 60% in size
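Cells (2,000/well) expressing the ELG1-luciferase fusion are dosed by pin tool and kept 16 hr at 37 °C, 5% CO2. Signal comes from ONE-Glo luciferase reagent after 30 min at room temperature.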
NPC1 prom act: qHTS Assay for NPC1 Promoter Activators. Huh7 NPC1 promoter luciferase reporter, 24 h. Potency, µM (highest dose often 9.22 µM), actives largely listed as activators. hit rate 2.4% among 320,000. AID 485313, 2010; further: nearly all actives have a fitted effect of over 60% in size
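Luciferase expression driven by the NPC1 promoter was measured in stably transfected Huh7 cells after a 24 h compound incubation, using a luciferase reagent and a luminescence read.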
Rab9 promoter act: qHTS Assay for Rab9 Promoter Activators. Huh7 Rab9 promoter-luciferase reporter, luminescence, 24 h. Potency, µM (doses to about 9.22 µM), hits mostly activators. hit rate 2.8% among 320,000. AID 485297, 2010; further: nearly all actives have a fitted effect of over 60% in size
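Quantitative HTS format; Huh7 Rab9-luciferase reporter cells (1500/well) receive compound 2 h post-plating, incubate 24 h at 37 °C, then get luciferase reagent for 10 min before luminescence reading.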
SMN2 splice enh: qHTS Assay for Enhancers of SMN2 Splice Variant Expression; hit rate 2.8% among 210,000; AID 1458, 2008; Potency, µM (titrated, usually from 46.1 µM), actives largely listed as activators; HEK293 SMN2-luciferase splicing reporter, luminescence, 30-36 h; further: nearly all actives have a fitted effect of over 55% in size
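HEK293 cells carry an SMN2 minigene-luciferase reporter in which exon 7 inclusion puts luciferase in frame. Cells were seeded at 2000 cells/well, attached for 10-12 hours, then exposed to compounds for 30-36 hours at 37C before ONE-Glo luminescence.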
Numbers stand for hits; n = inactive; u = inconclusive; x = no result shown; [ ] = dose if it differs, or a comment. An excerpt weighted towards active compounds, which were near 7.4% of everything screened. The call rests on the fitted dose curve; in most records, active means well fitted curve in the direction sought with a large enough effect; inconclusive means small, poorly fitted or top-dose-only effect, or another doubt; inactive means no such curve, though single readings can be large; an effect the other way counts as inactive or inconclusive.

SMILES	FLuc counter	ELG1 genotox	NPC1 prom act	Rab9 promoter act	SMN2 splice enh
O=C(NCCc1ccccn1)c1ccc(OC(F)F)cc1	11µM	u	1.4µM	0.79µM	11µM
Nc1ccc2nc(SCc3ccccc3F)sc2c1	1.7µM	u	n	u	x
Cn1c(NC(=O)c2ccc(F)cc2)c(-c2ccccn2)c(=O)c2ccccc21	n	n	n	n	x
COc1cc(/C=N/NC(N)=S)ccc1OC(=O)c1ccc(C)cc1	n	n	n	n	n
Cc1cccc(C)c1NC(=O)c1ccc(N2CCCC2=O)cc1	n	n	n	n	x
CCOc1ccc(NC(=O)COC(=O)CN2CCCCCC2=O)cc1	x	n	x	x	x
Brc1ccc(/C=N/Nc2ccc3ccccc3n2)cc1	3µM	u	3.5µM	2.5µM	u
CC(OC(=O)c1ccc2c(c1)OCCO2)C(=O)c1ccccc1 (stereo not drawn)	0.85µM	u	0.71µM	0.5µM	x
CCCCOc1ccc(C(C)NC(=O)c2cccc(Nc3nc4ccccc4n4nnnc34)c2)cc1 (stereo not drawn)	n	x	x	x	x
COC(=O)c1cc(Nc2cc(C)c3c(O)cccc3n2)cc(C(=O)OC)c1	u	n	n	n	x
O=C(Nc1ccc2c(c1)OCCO2)c1cccc2nc3ccccc3nc12	u	n	n	n	n
C=CCn1c(-c2cccc(OC)c2)nc2nc3ccccc3nc21	15µM	n	n	n	n
O=c1oc(-c2ccco2)nc2ccccc12	u	n	n	n	n
CC(=O)Nc1nonc1-c1nnc(SCc2ccccc2F)n1C	n	x	x	x	x
CC1=NN(C(N)=S)C(=O)C1N=Nc1ccc(O)cc1 (stereo not drawn)	27µM	n	n	n	x
C/C(C/C(C)=C1/SC(=S)NC1=O)=C1\SC(=S)NC1=O	26.9µM	n	n	n	n
Cc1ccc(N=CC=C2OC(C)(C)C(C)(C)O2)c(C)c1	7.6µM	n	n	n	n
CCN(CC)c1ccc(C(=O)OCC(=O)Nc2ccc3[nH]c(=O)[nH]c3c2)cc1	19µM	n	n	n	n
CCNC(=O)COC(=O)c1cc(-c2ccc(OC)cc2)nc2ccccc12	5.4µM	n	n	n	n
NNC(=O)c1cccc(COc2ccc(Br)cc2)c1	10.7µM	u	0.316µM	0.1µM	1µM
c1ccc(COc2ccc3nocc3c2)cc1	7.6µM	u	3.2µM	2µM	x
COC(=O)c1sc(NC(=O)c2ccoc2C)nc1C	u	u	n	u	22µM
COc1ccccc1CN(C)C(=O)CSCC(=O)Nc1ccccc1F	x	n	x	x	x
COc1ccc(C(=O)CC(=O)C(=O)Nc2cc(OC)ccc2OC)cc1	n	n	n	n	x
CSCCC1NC(=O)N(CC(=O)Nc2ccc(N3CCCCC3)cc2)C1=O (stereo not drawn)	12µM	n	n	n	n
SMILES	FLuc counter	ELG1 genotox	NPC1 prom act	Rab9 promoter act	SMN2 splice enh
CCN(CC)C(=O)Cc1cc(C(=O)O)c2ccccc2n1	n[2.3 µM]	n	n	n	x
Cc1cc(C)c(S(=O)(=O)NCC(c2cccnc2)N2CCN(Cc3ccccc3)CC2)c(C)c1 (stereo not drawn)	n	n	n	n	x
O=C(Nc1ccc(N2CCN(C(=O)c3ccco3)CC2)cc1)c1ccccc1Br	n	n	n	n	x
Cc1ccc(Cl)cc1NC(=O)N[C@@H](CC(C)C)C(=O)O	n	n	n	n	x
CCCCN1C(=O)CN(C2CCCCCC2)C(=O)C1c1ccc(OCC)c(OC)c1 (stereo not drawn)	n	x	x	x	x
COc1ccc(OCCn2c(C3CC(=O)N(c4ccc(F)cc4)C3)nc3ccccc32)cc1 (stereo not drawn)	n	x	x	x	n
CS(=O)(=O)c1ccc2nc(NC(=O)c3cccc(NS(=O)(=O)c4ccc(F)c(F)c4)c3)sc2c1	23.9µM	n	n	n	n
COC(=O)c1cc(Nc2cc(C)c3ccc(O)cc3n2)cc(C(=O)OC)c1	n	n	n	n	x
Cc1cc(NC(=O)Nc2nnc(N3CCCCC3)s2)ccc1Br	n	x	x	x	x
CCCCOc1ccc(C(=O)Nc2ccc(N3CCN(C)CC3)cc2)cc1	n	n	n	n	n
O=C(Nc1cnc2ccccc2c1)C1COc2ccccc2O1 (stereo not drawn)	13µM	u	n	4µM	n
O=C(Nc1ccc(Cl)cc1)c1ccc2c(c1)OCO2	1.3µM	u	0.4µM	u	4.5µM
Cc1ccc(-c2cc(C(=O)O)n(Cc3ccccc3)n2)cc1	u	x	x	x	n
O=C(O)c1ccc(COc2ccc3c(c2)CCC3)cc1	5.4µM	n	u	u	x
O=C(OCCc1cc2ccccc2c(=O)o1)c1cccs1	4.26µM	n	n	n	x
C=CCNC(=O)c1ccc(-c2nc(-c3ccc(Cl)cc3Cl)cs2)cc1	n	n	n	n	4.47µM
O=C(Nc1ccc(OC(F)(F)F)cc1)c1cnccn1	12µM	u	1.78µM	2.82µM	x
O=C(COc1ccccc1)OCc1cc2ccccc2[nH]c1=O	21µM	n	n	n	n
COCn1c(-c2cccc(Br)c2)nc2ccccc21	17µM	u	n	n	x
O=C1N=c2ccccc2=C1c1sc(NS(=O)(=O)Cc2ccccc2)nc1O	10.7µM	n	n	n	x
NS(=O)(=O)c1cccc(NC(=O)COC(=O)CNC(=O)c2ccc(-c3ccccc3)cc2)c1	6.75µM	n	n	n	x
C(=N\Nc1ncnc2ccccc12)/c1ccccc1	3µM	u	n	2.8µM	16µM
CC(=O)c1ccc(NC(=O)c2nc3ccccc3n(C)c2=O)cc1	4.8µM	x	x	x	x
COC(=O)c1ccc(NC(=O)CN2C(=O)CSC2=O)cc1	u	n	n	n	n
CCN(C(=O)Cn1ncc2c1-c1cc(C)ccc1OC2)c1cc(Cl)ccc1OC	n	x	x	x	n
SMILES	FLuc counter	ELG1 genotox	NPC1 prom act	Rab9 promoter act	SMN2 splice enh
COc1ccccc1CC(=O)O/N=C(\N)c1ccccn1	n	n	n	n	x
Cc1ccc(/C=N/NC(=O)CNC(=O)c2cccs2)cc1	15µM	u	n	n	x
O=C(/C=C/Nc1ccc(F)c(F)c1)c1cccs1	0.95µM	u	3.2µM	2.5µM	x
Cc1ccccc1NC(=O)c1cc2c(-c3ccccc3)nn(-c3ccccc3)c2s1	n	x	x	x	n
COc1ccc(N2CCN(Cc3nc(-c4ccc(C)cc4)no3)CC2)cc1	n	x	x	x	n
Cc1ccccc1-c1nc2cc(Cl)ccc2o1	2.1µM	u	u	u	x
O=C(Nc1ccccc1O)c1ccccc1O	9.5µM	n	u	n	n
CCCn1nnc(NC(=O)c2cccc(OCC)c2)n1	17µM	18µM	u	u	18µM
Cc1cc(=O)[nH]c(SCC(=O)Nc2nnc(CC(C)C)s2)n1	n	n	n	n	n
COc1ccc(S(=O)(=O)N2CCOCC2)cc1NC(=O)CCNC(=O)c1ccc([N+](=O)[O-])cc1	n	n	n	n	x
CCOC(=O)C1=C(COC(=O)CCCOc2ccccc2)NC(=O)NC1C (stereo not drawn)	n	n	n	n	x
O=c1[nH]c2ccc(NCc3ccc(F)cc3)cc2[nH]1	17µM	n	n	n	x
COc1ccc(Cc2nc(-c3ccccn3)no2)cc1	u	n	3.5µM	u	u
Cc1ccc(-c2cn3nc(N4CCC(C(=O)Nc5ccccc5C)CC4)sc3n2)cc1	n	x	x	x	x
